# How the values were obtained:
# Experiment in all cases: DAPPL (digital affinity profiling via proximity ligation, sequencing); 10 mM Tris-HCl pH 7.5, 50 mM NaCl, 1 mM DTT, 4% glycerol, room temperature, 30 min; GST-TFs on glutathione beads, 16-mer random dsDNA library, 0.1% formaldehyde crosslink after washing; high values mean tight binding
# FEV = biological target: T1, FEV (Homo sapiens, UniProt Q99581 1-238); settings: protein: recombinant; tags: N-terminal GST; dsDNA, one strand shown
# T1 sequence: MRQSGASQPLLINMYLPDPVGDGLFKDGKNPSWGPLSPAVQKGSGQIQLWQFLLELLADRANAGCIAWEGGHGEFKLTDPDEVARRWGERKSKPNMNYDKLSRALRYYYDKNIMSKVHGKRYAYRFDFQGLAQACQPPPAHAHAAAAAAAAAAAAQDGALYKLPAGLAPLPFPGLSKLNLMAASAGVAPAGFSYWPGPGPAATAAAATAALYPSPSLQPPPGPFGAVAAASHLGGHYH
# Procedure, shortened: (§1)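 Binding signal is each hexamer's read frequency for a factor divided by its frequency in the tag-only sample. The factors were GST-fused human transcription factors from yeast, captured on glutathione beads, DNA-barcoded and pooled with that sample. Pools were incubated with 200 nmole of a random double-stranded 16-mer DNA library in Tris/NaCl/DTT/glycerol buffer at room temperature for 30 min, then washed, crosslinked with 0.1% formaldehyde, proximity-ligated with BsaI/T4 ligase (1 h, 37 °C), PCR-amplified and sequenced on an Illumina NextSeq500.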
# ETV5 = ETV5 (Homo sapiens, UniProt P41161 1-510); settings: protein: recombinant; tags: N-terminal GST; dsDNA, one strand shown
# Procedure, shortened: as §1
# HSF1 = HSF1 (Homo sapiens, UniProt Q00613 1-529); settings: protein: recombinant; tags: N-terminal GST; chain copies: 3; dsDNA, one strand shown
# Procedure, shortened: as §1
# SPIC = biological target: T2, SPIC (Homo sapiens, UniProt Q8N5J4 1-248); settings: protein: recombinant; tags: N-terminal GST; dsDNA, one strand shown
# T2 sequence: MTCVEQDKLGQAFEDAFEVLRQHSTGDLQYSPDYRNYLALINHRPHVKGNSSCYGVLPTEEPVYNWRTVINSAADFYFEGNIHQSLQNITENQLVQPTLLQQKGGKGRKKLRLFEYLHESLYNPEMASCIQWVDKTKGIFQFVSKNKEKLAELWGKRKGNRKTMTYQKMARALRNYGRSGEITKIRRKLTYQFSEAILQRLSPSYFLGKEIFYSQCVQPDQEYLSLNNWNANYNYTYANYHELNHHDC
# Procedure, shortened: as §1
# ELF4 = ELF4 (Homo sapiens, UniProt Q99607 1-663); settings: protein: recombinant; tags: N-terminal GST; dsDNA, one strand shown
# Procedure, shortened: as §1
# ELK4 = biological target: T3, ELK4 (Homo sapiens, UniProt P28324-2 1-405); settings: protein: recombinant; tags: N-terminal GST; dsDNA, one strand shown
# T3 sequence: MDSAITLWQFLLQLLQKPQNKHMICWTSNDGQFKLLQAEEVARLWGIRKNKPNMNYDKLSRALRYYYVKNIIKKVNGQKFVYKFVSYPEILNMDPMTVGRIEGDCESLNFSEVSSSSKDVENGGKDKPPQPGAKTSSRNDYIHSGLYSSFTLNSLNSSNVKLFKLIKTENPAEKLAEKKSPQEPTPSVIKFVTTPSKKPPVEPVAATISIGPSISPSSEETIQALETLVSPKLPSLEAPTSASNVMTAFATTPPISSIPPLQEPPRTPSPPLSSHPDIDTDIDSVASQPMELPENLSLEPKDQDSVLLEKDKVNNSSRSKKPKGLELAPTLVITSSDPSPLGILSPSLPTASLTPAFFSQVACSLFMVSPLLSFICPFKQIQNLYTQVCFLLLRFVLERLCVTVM
# Procedure, shortened: as §1
# ETV2 = biological target: T4, ETV2 (Homo sapiens, UniProt O00321 1-342); settings: protein: recombinant; tags: N-terminal GST; dsDNA, one strand shown
# T4 sequence: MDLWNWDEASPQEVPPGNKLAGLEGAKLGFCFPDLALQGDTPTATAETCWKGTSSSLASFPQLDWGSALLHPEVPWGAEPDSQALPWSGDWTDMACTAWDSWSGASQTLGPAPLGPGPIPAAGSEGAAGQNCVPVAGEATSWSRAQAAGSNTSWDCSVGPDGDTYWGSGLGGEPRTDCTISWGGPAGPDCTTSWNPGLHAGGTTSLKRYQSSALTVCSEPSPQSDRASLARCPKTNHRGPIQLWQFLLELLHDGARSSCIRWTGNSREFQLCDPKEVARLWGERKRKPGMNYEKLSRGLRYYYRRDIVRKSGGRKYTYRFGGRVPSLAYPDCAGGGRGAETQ
# Procedure, shortened: as §1
# ELF3 = biological target: T5, ELF3 (Homo sapiens, UniProt P78545 1-371); settings: protein: recombinant; tags: N-terminal GST; dsDNA, one strand shown
# T5 sequence: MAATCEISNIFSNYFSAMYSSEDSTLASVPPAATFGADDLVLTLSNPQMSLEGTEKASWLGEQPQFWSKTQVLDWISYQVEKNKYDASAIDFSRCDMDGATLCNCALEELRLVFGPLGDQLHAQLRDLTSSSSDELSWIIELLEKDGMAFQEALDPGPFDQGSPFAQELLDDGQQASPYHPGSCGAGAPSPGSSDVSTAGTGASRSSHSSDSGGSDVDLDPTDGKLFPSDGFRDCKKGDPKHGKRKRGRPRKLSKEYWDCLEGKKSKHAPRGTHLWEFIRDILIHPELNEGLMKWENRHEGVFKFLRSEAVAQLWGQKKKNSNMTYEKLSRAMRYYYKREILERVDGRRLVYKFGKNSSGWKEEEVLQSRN
# Procedure, shortened: as §1
# CRX = CRX (Homo sapiens, UniProt O43186 1-299); settings: protein: recombinant; tags: N-terminal GST; dsDNA, one strand shown
# Procedure, shortened: as §1
# ETV1 = ETV1 (Homo sapiens, UniProt P50549 1-477); settings: protein: recombinant; tags: N-terminal GST; dsDNA, one strand shown
# Procedure, shortened: as §1
# ERF = biological target: T6, ERF (Homo sapiens, UniProt P50548 1-548); settings: protein: recombinant; tags: N-terminal GST; dsDNA, one strand shown
# T6 sequence: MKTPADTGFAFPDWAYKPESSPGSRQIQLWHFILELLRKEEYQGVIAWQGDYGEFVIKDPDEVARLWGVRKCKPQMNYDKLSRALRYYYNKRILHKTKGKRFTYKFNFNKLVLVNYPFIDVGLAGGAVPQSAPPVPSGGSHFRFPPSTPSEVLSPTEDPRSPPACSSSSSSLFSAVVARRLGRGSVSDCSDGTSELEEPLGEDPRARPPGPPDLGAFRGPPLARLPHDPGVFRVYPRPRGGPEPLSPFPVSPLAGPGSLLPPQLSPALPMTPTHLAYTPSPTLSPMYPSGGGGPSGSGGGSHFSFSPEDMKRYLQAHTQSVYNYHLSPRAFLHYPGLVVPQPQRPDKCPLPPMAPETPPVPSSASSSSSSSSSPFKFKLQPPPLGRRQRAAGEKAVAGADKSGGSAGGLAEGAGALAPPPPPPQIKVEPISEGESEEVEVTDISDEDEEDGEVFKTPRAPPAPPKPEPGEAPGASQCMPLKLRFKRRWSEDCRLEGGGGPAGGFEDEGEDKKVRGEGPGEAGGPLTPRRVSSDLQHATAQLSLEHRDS
# Procedure, shortened: as §1
# ETV3L = biological target: T7, ETV3L (Homo sapiens, UniProt Q6ZN32 1-361); settings: protein: recombinant; tags: N-terminal GST; dsDNA, one strand shown
# T7 sequence: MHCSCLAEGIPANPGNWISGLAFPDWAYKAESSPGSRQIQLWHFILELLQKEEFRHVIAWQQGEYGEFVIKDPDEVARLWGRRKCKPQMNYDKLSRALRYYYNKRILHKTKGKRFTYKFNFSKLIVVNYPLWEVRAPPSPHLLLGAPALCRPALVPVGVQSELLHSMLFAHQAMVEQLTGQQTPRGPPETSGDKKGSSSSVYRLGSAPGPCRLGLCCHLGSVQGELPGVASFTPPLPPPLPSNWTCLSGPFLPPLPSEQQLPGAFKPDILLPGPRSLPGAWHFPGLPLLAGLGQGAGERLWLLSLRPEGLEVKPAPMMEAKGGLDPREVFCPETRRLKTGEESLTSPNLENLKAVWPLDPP
# Procedure, shortened: as §1
# ETS2 = biological target: T8, ETS2 (Homo sapiens, UniProt P15036 1-469); settings: protein: recombinant; tags: N-terminal GST; dsDNA, one strand shown
# T8 sequence: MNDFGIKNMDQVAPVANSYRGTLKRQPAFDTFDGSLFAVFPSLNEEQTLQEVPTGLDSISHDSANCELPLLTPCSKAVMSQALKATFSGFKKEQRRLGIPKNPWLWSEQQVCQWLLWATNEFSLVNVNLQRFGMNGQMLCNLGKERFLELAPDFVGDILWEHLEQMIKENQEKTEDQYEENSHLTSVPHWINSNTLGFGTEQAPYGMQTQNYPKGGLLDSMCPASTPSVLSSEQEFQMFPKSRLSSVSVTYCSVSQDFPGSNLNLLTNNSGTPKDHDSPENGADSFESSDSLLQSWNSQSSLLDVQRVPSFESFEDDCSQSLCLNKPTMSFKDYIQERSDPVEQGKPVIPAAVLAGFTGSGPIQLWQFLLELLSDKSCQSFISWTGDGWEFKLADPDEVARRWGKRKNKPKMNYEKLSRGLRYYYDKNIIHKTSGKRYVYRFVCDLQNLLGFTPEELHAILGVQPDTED
# Procedure, shortened: as §1
# SPDEF = biological target: T9, SPDEF (Homo sapiens, UniProt O95238 1-335); settings: protein: recombinant; tags: N-terminal GST; dsDNA, one strand shown
# T9 sequence: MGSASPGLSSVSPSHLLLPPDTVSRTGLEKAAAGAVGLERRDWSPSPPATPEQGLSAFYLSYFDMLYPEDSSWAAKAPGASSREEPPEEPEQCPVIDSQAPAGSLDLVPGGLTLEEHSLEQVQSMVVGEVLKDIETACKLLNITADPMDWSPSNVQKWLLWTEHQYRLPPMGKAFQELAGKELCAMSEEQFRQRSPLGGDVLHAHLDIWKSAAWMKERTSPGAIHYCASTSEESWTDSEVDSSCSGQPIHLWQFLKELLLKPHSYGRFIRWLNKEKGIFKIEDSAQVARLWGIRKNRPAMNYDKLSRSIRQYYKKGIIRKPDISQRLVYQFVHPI
# Procedure, shortened: as §1
# ETV7 = biological target: T10, ETV7 (Homo sapiens, UniProt Q9Y603 1-341); settings: protein: recombinant; tags: N-terminal GST; dsDNA, one strand shown
# T10 sequence: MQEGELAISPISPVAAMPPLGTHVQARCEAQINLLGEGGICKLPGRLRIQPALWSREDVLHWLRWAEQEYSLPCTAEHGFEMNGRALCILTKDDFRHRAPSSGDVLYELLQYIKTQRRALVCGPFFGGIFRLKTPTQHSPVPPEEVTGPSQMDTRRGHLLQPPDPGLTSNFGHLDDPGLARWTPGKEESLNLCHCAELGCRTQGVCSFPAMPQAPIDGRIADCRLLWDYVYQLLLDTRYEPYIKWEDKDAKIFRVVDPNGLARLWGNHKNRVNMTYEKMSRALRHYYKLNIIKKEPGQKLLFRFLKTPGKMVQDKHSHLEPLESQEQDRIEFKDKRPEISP
# Procedure, shortened: as §1
# ELF5 = biological target: T11, ELF5 (Homo sapiens, UniProt Q9UKW6-2 1-255); settings: protein: recombinant; tags: N-terminal GST; dsDNA, one strand shown
# T11 sequence: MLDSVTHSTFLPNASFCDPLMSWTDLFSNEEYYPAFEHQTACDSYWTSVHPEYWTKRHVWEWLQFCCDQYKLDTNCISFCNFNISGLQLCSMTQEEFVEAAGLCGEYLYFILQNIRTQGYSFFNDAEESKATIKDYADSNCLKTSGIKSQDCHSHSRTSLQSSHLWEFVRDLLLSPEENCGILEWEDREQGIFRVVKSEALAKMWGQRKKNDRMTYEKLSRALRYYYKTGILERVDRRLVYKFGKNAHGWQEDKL
# Procedure, shortened: as §1
# ETV3 = biological target: T12, ETV3 (Homo sapiens, UniProt P41162-2 1-143); settings: protein: recombinant; tags: N-terminal GST; dsDNA, one strand shown
# T12 sequence: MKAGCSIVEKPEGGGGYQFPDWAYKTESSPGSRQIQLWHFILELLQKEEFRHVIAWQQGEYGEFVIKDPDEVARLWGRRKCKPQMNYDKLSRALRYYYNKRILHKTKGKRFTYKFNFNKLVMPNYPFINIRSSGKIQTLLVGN
# Procedure, shortened: as §1
# ETV6 = ETV6 (Homo sapiens, UniProt P41212 1-452); settings: protein: recombinant; tags: N-terminal GST; dsDNA, one strand shown
# Procedure, shortened: as §1
# Chain of ETV1 (P50549 whole entry): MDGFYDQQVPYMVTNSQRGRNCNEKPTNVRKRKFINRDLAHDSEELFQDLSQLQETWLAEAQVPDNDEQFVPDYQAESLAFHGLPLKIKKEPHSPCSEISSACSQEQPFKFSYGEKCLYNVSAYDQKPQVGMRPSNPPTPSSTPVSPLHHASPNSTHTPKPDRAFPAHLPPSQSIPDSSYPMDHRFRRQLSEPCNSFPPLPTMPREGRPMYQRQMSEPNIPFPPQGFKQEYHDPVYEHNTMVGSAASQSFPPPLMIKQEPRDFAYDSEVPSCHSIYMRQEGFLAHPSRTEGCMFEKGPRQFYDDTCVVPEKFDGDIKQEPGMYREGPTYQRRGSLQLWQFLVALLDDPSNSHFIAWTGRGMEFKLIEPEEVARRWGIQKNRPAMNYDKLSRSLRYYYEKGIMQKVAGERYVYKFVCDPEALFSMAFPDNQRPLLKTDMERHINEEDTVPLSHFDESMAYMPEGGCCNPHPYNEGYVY
# Chain of CRX (O43186 whole entry): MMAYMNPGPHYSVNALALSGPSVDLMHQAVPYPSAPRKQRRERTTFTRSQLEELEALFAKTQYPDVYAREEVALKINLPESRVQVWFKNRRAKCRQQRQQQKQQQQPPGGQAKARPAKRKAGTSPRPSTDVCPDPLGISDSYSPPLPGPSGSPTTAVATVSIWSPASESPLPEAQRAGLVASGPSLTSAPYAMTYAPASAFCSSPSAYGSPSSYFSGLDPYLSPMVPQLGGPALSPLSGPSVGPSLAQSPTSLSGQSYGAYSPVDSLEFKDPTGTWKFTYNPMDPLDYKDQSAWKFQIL
# Chain of ETV6 (P41212 whole entry): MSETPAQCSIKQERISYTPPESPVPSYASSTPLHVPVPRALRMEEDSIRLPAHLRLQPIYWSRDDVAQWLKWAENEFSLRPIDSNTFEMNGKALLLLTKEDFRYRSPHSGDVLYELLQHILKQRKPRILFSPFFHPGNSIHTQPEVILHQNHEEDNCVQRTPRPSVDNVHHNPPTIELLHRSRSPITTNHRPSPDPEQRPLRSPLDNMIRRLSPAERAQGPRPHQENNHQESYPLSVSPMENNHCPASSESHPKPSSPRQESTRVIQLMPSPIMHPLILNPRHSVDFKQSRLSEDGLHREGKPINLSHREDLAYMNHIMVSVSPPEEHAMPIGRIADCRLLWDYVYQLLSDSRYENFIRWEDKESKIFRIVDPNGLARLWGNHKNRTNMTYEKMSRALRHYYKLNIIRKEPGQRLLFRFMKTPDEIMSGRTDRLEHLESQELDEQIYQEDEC
# Chain of ETV5 (P41161 whole entry): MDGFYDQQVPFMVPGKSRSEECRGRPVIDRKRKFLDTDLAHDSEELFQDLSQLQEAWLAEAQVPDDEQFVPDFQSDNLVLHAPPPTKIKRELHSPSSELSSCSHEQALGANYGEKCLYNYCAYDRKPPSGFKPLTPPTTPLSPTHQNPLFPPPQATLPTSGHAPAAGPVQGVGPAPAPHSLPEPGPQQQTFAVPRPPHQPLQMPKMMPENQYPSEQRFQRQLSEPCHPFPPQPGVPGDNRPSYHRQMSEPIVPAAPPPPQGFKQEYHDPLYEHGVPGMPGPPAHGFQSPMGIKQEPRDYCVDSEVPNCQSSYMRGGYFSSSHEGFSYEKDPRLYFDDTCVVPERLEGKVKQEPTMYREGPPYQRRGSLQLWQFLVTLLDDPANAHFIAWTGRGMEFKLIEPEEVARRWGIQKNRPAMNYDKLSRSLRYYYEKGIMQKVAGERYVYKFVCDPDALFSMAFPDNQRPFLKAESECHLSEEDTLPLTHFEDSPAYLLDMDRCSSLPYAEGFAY
# Chain of ELF4 (Q99607 whole entry): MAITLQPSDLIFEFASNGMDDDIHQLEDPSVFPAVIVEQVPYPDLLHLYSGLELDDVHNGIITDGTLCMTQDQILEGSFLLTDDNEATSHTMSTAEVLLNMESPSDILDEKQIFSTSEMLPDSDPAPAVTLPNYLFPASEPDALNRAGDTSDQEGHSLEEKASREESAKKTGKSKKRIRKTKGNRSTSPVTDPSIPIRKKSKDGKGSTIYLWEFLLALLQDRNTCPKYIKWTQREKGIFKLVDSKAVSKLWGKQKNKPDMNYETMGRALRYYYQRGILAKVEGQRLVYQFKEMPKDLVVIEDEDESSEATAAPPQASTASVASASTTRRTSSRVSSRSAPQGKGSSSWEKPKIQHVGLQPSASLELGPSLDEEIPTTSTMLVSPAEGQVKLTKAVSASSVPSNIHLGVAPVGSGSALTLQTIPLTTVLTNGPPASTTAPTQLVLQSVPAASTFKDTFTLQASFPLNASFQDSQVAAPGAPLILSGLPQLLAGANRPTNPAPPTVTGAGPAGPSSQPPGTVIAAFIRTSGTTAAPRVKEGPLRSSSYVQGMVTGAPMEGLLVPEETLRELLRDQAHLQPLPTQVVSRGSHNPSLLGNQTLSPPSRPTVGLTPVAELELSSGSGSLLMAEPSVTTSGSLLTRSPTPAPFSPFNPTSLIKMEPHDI
# Chain of HSF1 (Q00613 whole entry): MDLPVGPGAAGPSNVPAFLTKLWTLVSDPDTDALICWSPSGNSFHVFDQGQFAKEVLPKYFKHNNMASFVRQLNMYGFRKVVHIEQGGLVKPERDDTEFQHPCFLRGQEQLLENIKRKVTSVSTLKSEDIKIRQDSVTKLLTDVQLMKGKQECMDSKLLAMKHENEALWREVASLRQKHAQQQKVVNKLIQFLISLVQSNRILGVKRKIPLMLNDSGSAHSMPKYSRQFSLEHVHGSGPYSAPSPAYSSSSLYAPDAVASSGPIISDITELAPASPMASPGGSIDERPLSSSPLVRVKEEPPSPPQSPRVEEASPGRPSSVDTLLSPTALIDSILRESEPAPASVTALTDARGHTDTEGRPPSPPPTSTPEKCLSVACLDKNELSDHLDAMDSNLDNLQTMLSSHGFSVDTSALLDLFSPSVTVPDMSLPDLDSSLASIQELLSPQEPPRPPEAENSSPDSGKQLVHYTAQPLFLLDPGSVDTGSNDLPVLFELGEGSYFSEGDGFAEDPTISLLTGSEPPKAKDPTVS
sequence,measurement,setting,value
CCGATT,binding signal,FEV,"1.37 fold enrichment (6-mer frequency, TF over GST control)"
same,binding signal,ETV5,"1.34 fold enrichment (6-mer frequency, TF over GST control)"
same,binding signal,HSF1,"1.94 fold enrichment (6-mer frequency, TF over GST control)"
same,binding signal,SPIC,"1.18 fold enrichment (6-mer frequency, TF over GST control)"
same,binding signal,ELF4,"1.41 fold enrichment (6-mer frequency, TF over GST control)"
same,binding signal,ELK4,"1.37 fold enrichment (6-mer frequency, TF over GST control)"
same,binding signal,ETV2,"1.27 fold enrichment (6-mer frequency, TF over GST control)"
same,binding signal,ELF3,"1.17 fold enrichment (6-mer frequency, TF over GST control)"
same,binding signal,CRX,"2.69 fold enrichment (6-mer frequency, TF over GST control)"
same,binding signal,ETV1,"1.35 fold enrichment (6-mer frequency, TF over GST control)"
same,binding signal,ERF,"1.28 fold enrichment (6-mer frequency, TF over GST control)"
same,binding signal,ETV3L,"1.43 fold enrichment (6-mer frequency, TF over GST control)"
same,binding signal,ETS2,"1.39 fold enrichment (6-mer frequency, TF over GST control)"
same,binding signal,SPDEF,"1.32 fold enrichment (6-mer frequency, TF over GST control)"
same,binding signal,ETV7,"1.31 fold enrichment (6-mer frequency, TF over GST control)"
same,binding signal,ELF5,"1.39 fold enrichment (6-mer frequency, TF over GST control)"
same,binding signal,ETV3,"1.38 fold enrichment (6-mer frequency, TF over GST control)"
same,binding signal,ETV6,"1.52 fold enrichment (6-mer frequency, TF over GST control)"
